# Assay results reported in PubChem BioAssay (NCATS).
# A number with no mark means an inactive call. Inconclusive results are not listed. A call without a number means that no potency is given here. Activity calls are given as the source filed them. Unless noted, the call rests on the fitted dose curve; in most records, active means well fitted curve in the direction sought with a large enough effect; inconclusive means small, poorly fitted or top-dose-only effect, or another doubt; inactive means no such curve, though single readings can be large; an effect the other way counts as inactive or inconclusive.
# Legend:
# [1] = target: Alpha-galactosidase (Coffea arabica) (UniProt Q42656); assay: Counterscreen for Glucocerebrosidase Inhibitors: qHTS Assay for Coffee Bean alpha-Galactosidase at pH 4.5 (AID 957); details: purified coffee bean alpha-galactosidase, fluorogenic substrate; series mostly up to 76.9 µM
# Alpha-galactosidase (Coffea arabica), sequence (Q42656 whole entry, looked up): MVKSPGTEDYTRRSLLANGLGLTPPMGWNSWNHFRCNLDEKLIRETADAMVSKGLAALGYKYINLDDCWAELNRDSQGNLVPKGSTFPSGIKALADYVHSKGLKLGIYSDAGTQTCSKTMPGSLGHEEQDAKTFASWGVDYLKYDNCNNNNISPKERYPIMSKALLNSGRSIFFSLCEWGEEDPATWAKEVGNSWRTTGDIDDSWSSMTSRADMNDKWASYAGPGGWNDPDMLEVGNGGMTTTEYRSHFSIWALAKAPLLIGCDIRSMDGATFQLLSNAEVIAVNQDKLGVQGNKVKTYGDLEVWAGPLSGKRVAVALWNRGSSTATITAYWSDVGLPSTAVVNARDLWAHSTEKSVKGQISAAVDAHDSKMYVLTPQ
# In short: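 Fluorogenic qHTS at pH 4.5 (citrate buffer with Tween-20): 2 nM enzyme, 80 uM 4-MU-alpha-galactoside substrate, compound titrated 0.7 nM to 77 uM, 20 min room temperature. Glycine/NaOH stop; 4-MU read Ex 365/Em 440; Hill-equation AC50 against no-enzyme and enzyme controls.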
# [2] = target: Alpha-galactosidase (Coffea arabica) (UniProt Q42656); assay: Counterscreen for Glucocerebrosidase Inhibitors: qHTS Assay for Coffee Bean alpha-Galactosidase at pH 5.9 (AID 998); details: coffee bean alpha-galactosidase enzyme assay; series mostly up to 76.9 µM
# In short: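 Fluorogenic 4-MU substrate hydrolysis, 80 uM substrate and 2 nM coffee bean alpha-galactosidase, pH 5.9 citrate buffer, 20 min at room temperature, then NaOH/glycine stop. Titration 0.7 nM–77 uM, normalized to no-enzyme and enzyme controls, AC50 via Hill equation.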
# [3] = target: Tyrosyl-DNA phosphodiesterase 1 (Homo sapiens) (UniProt Q9NUW8); assay: Confirmation Assay for Inhibitors of Tyrosyl-DNA Phosphodiesterase (TDP1) (AID 489007); details: recombinant human TDP1 enzymatic activity, dose-response; further: potency means the concentration at half of the fitted maximal effect; nearly all actives have a fitted effect of over 40% in size
# Tyrosyl-DNA phosphodiesterase 1 (Homo sapiens), sequence (Q9NUW8 whole entry, looked up): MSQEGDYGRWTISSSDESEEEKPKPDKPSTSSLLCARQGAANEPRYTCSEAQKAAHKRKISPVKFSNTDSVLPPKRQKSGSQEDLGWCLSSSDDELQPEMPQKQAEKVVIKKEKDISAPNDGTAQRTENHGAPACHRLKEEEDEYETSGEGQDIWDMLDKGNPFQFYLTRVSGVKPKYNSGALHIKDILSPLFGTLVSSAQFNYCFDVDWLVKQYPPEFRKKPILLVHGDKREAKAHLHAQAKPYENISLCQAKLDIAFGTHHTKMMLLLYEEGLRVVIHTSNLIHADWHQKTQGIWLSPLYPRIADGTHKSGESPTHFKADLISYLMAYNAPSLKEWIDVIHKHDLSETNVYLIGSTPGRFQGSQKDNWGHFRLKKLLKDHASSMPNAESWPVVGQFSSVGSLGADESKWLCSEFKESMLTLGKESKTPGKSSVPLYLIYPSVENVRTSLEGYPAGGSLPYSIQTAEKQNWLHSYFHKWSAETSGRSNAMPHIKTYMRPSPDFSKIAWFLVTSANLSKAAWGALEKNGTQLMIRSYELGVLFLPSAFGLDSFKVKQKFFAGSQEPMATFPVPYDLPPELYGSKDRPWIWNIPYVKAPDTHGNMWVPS
# In short: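 AlphaScreen assay of tyrosine-FITC cleavage from a biotinylated DNA substrate (15 nM) by E. coli-expressed human Tdp1 (1 nM). Sequence: compound preincubation 15 min, reaction 5 min, bead detection 10 min, all at room temperature. No-enzyme wells give maximum signal.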
# [4] = target: Ubiquitin carboxyl-terminal hydrolase 1 (Homo sapiens) (UniProt O94782); assay: Inhibitors of USP1/UAF1: Pilot qHTS (AID 504865); details: purified USP1/UAF1, Ub-rhodamine cleavage fluorescence; series mostly up to 114 µM;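 further: rhodamine fluorescence freed from ubiquitin-rhodamine substrate followed over time; top concentration of the series differs between compounds; nearly all actives have a fitted effect of over 35% in size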
# Ubiquitin carboxyl-terminal hydrolase 1 (Homo sapiens), sequence (O94782 whole entry, looked up): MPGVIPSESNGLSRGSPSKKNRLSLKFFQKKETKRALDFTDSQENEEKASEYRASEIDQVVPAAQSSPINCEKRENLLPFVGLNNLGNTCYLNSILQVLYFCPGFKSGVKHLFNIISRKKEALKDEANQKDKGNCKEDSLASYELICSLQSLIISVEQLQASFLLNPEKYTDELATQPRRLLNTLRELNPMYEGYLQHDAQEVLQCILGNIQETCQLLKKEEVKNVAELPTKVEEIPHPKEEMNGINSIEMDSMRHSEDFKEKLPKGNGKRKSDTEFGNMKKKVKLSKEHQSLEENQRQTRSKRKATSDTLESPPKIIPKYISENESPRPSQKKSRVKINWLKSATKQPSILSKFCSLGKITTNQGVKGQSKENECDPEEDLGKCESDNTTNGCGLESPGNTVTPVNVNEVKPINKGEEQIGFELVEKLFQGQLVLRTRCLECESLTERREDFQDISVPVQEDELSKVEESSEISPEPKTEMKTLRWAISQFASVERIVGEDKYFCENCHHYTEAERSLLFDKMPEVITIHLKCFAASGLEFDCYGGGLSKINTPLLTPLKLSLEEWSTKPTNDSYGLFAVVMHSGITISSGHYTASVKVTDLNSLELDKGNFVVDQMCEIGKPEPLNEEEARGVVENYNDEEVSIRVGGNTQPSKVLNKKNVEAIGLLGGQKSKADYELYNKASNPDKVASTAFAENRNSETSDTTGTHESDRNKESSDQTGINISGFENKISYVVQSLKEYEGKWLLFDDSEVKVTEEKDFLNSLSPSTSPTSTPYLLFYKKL
# In short: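 Kinetic fluorescence assay: 1nM USP1/UAF1, 15 min compound preincubation, then 150nM Ub-Rho; 480/540 nm.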
# [5] = tested on: 7G8; assay: qHTS profiling for inhibitors of Plasmodium falciparum proliferation (AID 504749); further: nearly all actives have a fitted effect of over 60% in size; further: potency means the concentration at half of the fitted maximal effect; details: P. falciparum in erythrocytes, SYBR Green DNA, 72 h; series mostly up to 28.7 µM
# In short: (§1)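 SYBR Green fluorescence of parasite DNA, read after lysis and overnight dark incubation, measured growth over 72 h in erythrocyte culture at 0.3% parasitemia and 2.5% hematocrit. Data normalised to DMSO and 0.29 uM artemisinin, with plate-drift correction.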
# [6] = tested on: DIV17; assay: as above; details: P. falciparum in erythrocytes, SYBR Green DNA, 72 h; series mostly up to 28.7 µM
# In short: as §1
# [7] = tested on: PC26; assay: as above; details: P. falciparum in erythrocytes, SYBR Green DNA, 72 h; series mostly up to 28.7 µM
# In short: as §1
# [8] = tested on: W2; assay: as above; details: P. falciparum in erythrocytes, SYBR Green DNA, 72 h; series mostly up to 28.7 µM
# In short: as §1
# [9] = S16 Schwann cell PMP22 intronic element beta-lactamase assay (AID 624044; calls by dose curve; further: nearly all actives have a fitted effect of over 15% in size); details: S16 rat Schwann cells, PMP22 element beta-lactamase FRET, 24 h; ratio activity, negative = inhibition: at 38.3 µM (top of the series)
# In short: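 Beta-lactamase reporter under a PMP22 intronic regulatory element in stable S16 rat Schwann cells; 24 h compound exposure. 460 nm blue signal normalized between DMSO (0%) and potassium clavulanate, with 535 nm FRET tracking viability; curves classed by r2 and response.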
# [10] = S16 Schwann cell viability assay (CellTiter-Glo assay) (AID 624031); details: S16 rat Schwann cells viability, 24 h; series mostly up to 57.5 µM;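 further: cellular ATP luminescence as a viability measure; nearly all actives have a fitted effect of over 70% in size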
# In short: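 Native S16 rat Schwann cells in DMEM/10% FBS without phenol red were incubated overnight, then exposed to compounds for 24 h at 37 °C/5% CO2. Viability was read as ATP luminescence (CellTiter-Glo), normalized to no-cell wells and DMSO (0%).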
# [11] = target: Bile acid receptor (Homo sapiens) (UniProt Q96RI1); assay: qHTS assay for small molecule antagonists of farnesoid X receptor signaling (AID 588526; calls by dose curve); details: HEK293T FXR-UAS-bla, beta-lactamase ratio, antagonist mode; series mostly up to 76.7 µM
# Bile acid receptor (Homo sapiens), sequence (Q96RI1 whole entry, looked up): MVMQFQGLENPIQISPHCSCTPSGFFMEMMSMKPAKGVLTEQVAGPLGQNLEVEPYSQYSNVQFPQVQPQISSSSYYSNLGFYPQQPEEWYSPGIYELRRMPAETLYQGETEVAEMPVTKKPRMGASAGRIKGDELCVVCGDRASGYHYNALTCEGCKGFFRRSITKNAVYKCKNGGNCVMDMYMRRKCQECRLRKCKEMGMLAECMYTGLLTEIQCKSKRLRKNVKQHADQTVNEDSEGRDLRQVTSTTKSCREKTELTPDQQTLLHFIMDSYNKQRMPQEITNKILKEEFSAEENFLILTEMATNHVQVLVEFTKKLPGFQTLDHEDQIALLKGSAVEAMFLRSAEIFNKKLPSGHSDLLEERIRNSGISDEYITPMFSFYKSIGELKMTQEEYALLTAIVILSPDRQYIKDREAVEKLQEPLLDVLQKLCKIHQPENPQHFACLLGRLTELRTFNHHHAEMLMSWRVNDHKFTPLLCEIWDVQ
# In short: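 Beta-lactamase reporter antagonist mode: HEK293T FXR-UAS-bla cells, titrated compound, CDCA stimulation, 16 h 37 C, CCF4 dye 2 h RT. Data normalized to CDCA 50 uM and DMSO; Hill-fit IC50.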
smiles,measurement,setting,value
CCn1c(=O)c2[nH]c(-c3ccccc3)nc2n(CC)c1=O,outcome,[1],inactive
same,outcome,[2],inactive
CC(=O)Nc1ccc(N=Cc2c(O)n(Cc3ccco3)c(=O)[nH]c2=O)cc1,Potency,[3],22400 nM (active)
CC1(C)S[C@@H]2[C@H](N)C(=O)N2C1C(=O)O (some centres not stated),Potency,[4],inactive
same,Potency,[5],inactive
same,Potency,[6],inactive
same,Potency,[7],inactive
same,Potency,[8],inactive
C=C1Nc2ccccc2C(=O)N1c1ccccc1C,Potency,[4],inactive
same,Potency,[5],inactive
same,Potency,[6],inactive
same,Potency,[7],inactive
same,Potency,[8],inactive
CCCCCC(O)C1C(=O)OC(C)C(O)\C=C/C=C\C=C/C=C\C=C(\C)C(O)C(O)C(O)CC(O)CC(O)CC(O)CC(O)CC1O (configuration not stated),Potency,[4],inactive
same,Potency,[5],inactive
same,Potency,[6],inactive
same,Potency,[7],inactive
same,Potency,[8],inactive
CCOC(=O)CCCc1cc[c]([Sb](=[O])([OH])[OH])cc1,Potency,[3],794 nM (active)
OCC(O)[C@H]1O[C@@H]2O[C@H](C(Cl)(Cl)Cl)O[C@@H]2[C@H]1O (some centres not stated),Potency,[4],inactive
same,Potency,[9],inactive
same,Potency,[5],inactive
same,Potency,[6],inactive
same,Potency,[7],inactive
same,Potency,[8],inactive
Nc1nc(/C(=C/CC(=O)O)C(=O)NC2C(=O)N3C(C(=O)O)=CCSC23)cs1 (configuration not stated),Potency,[3],12600 nM (active)
same,Potency,[4],inactive
Cc1ccc2c(c1)[C@@H]1CN(C)CC[C@H]1N2,Potency,[4],inactive
same,Potency,[10],inactive
same,Potency,[9],inactive
same,Potency,[5],inactive
same,Potency,[6],inactive
same,Potency,[7],inactive
C[C@@H]1CC[C@H]2[C@@H](C)C(=O)O[C@@H]3OC4(C)CC[C@@H]1C32OO4 (some centres not stated),Potency,[4],inactive
same,Potency,[9],inactive
same,Potency,[5],1.6 nM (active)
same,Potency,[6],9.5 nM (active)
same,Potency,[7],7.6 nM (active)
same,Potency,[8],3 nM (active)
C[C@]12C=CC(=O)C=C1CC[C@@H]1C2CC[C@]2(C)OC(=O)CCC12 (some centres not stated),Potency,[4],inactive
same,Potency,[9],inactive
same,Potency,[5],inactive
same,Potency,[6],inactive
same,Potency,[7],inactive
same,Potency,[8],inactive
Nc1nc(O)c(-c2ccccc2)o1,Potency,[4],inactive
same,Potency,[9],inactive
same,Potency,[5],inactive
same,Potency,[6],inactive
same,Potency,[7],inactive
same,Potency,[8],inactive
OC[C@@H](O)[C@H]1O[C@@H]2OC(C(Cl)(Cl)Cl)O[C@H]2[C@H]1O (some centres not stated),Potency,[4],inactive
same,Potency,[10],inactive
same,Potency,[9],inactive
same,Potency,[5],inactive
same,Potency,[6],inactive
same,Potency,[7],inactive
same,Potency,[8],inactive
C#CCN1CC(=O)N(COC(=O)[C@@H]2[C@@H](C=C(C)C)C2(C)C)C1=O,Potency,[11],inactive
same,Potency,[9],inactive
same,Potency,[5],inactive
same,Potency,[6],inactive
same,Potency,[7],inactive
same,Potency,[8],inactive
Cc1cc(C)cc(C(=O)OC2CC3CCC(C2)N3C)c1 (configuration not stated),Potency,[4],inactive
same,Potency,[5],8910 nM (active)
CC1(C)[C@@H](C=C(Cl)Cl)[C@@H]1C(=O)OCc1c(F)c(F)cc(F)c1F,Potency,[4],inactive
same,Potency,[9],inactive
same,Potency,[5],inactive
same,Potency,[6],inactive
same,Potency,[7],inactive
CN1C2CCC1C(C(=O)O)C(OC(=O)c1ccccc1)C2 (configuration not stated),Potency,[4],inactive
same,Potency,[9],inactive
same,Potency,[5],inactive
same,Potency,[6],inactive
same,Potency,[7],inactive
same,Potency,[8],inactive
